# This is part of a sample that, as a whole, favours compounds with a hit. Of some 83,000 tested, about 20% had one in any assay.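 Assay: single dose, 48 h. Readout: percent growth (0 = no net growth; negative = cell death). Active: <10.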 Unmarked numbers belong to inactive results. Active and inactive are the calls of the source.
# System: CCRF-CEM leukemia
# Test: NCI-60 one-dose screen, 48 h (100 = growth as untreated, 0 = no growth, -100 = all killed)
# Details: 10 µM unless noted
row,Compound,growth
1,CCC(C)CC(C)C(=O)c1c(O)ccn(O)c1=O (stereo unspecified),15.8%
2,COc1ccc2nc(NC(=O)c3cc(-c4ccc(F)cc4)n4nc(-c5ccccc5)cc4n3)sc2c1,64.1%
3,COc1cccc2c1O/C(=C\c1c([N+](=O)[O-])ncn1C)C2=O,-7.36% (active)
4,O=C(Nc1ccncc1)C(=O)c1cn(S(=O)(=O)c2cccc(F)c2)c2ccccc12,38.7%
5,COc1ccc(-c2cn(-c3ccccc3)c(-c3ccccc3)n2)cc1OC,-66.6% (active)
6,Clc1ccc2nc(Cl)c3ccccc3c2c1,81.6%
7,Nc1ccc(C2=NN(c3ccccc3)C(c3ccc(Cl)cc3)C2)cc1 (stereo unspecified),64.2%
8,CSc1nnc(C2=CC(=O)c3ccccc3C2=O)n1-c1ccccc1,36.8%
9,CCN(CC)c1ccc(CN(CC(=O)c2ccc(Cl)c(Cl)c2)Cc2ccccc2)cc1,97.8%
10,C/C(=C\CCc1ccsc1)CC/C=C(\C)CCCN1CCC(CO)CC1,2.24% (active)
11,O=C(Nc1cccc(C(F)(F)F)c1)Nc1ccc(OCc2nnc(-c3ccc(Cl)cc3)o2)c(F)c1,60.8%
12,CCOc1cc(-c2ccc[nH]2)[nH]c1/C=C1\N=C(C)C(C(=O)OC)=C1C,-37.8% (active)
13,O=C1/C(=C/c2ccc([N+](=O)[O-])s2)Oc2ccc(Br)cc21,-3.33% (active)
14,COc1ccc(Nc2nccc(N3CCN(c4c5ccc(Cl)cc5nc5ccc(OC)cc45)CC3)n2)cc1,4.07% (active)
15,Cc1cc(NCCCNc2ccnc3cc(Cl)ccc23)nc(N2CCN(C)CC2)n1,26.1%
16,O=C(Nc1ccc(OCc2nnc(-c3ccccc3)o2)c(F)c1)Nc1ccc(Cl)c(C(F)(F)F)c1,18.9%
17,c1cnc2n[nH]c(Nc3ncnc4c3sc3ncccc34)c2c1,88.6%
18,COc1cc(/C=C2\CCC/C(=C\c3ccc(OCC4CO4)c(OC)c3)C2=O)ccc1OCC1CO1 (stereo unspecified),1.96% (active)
19,COc1cc(/C=C2\COc3ccc(O)c(O)c3C2=O)cc(OC)c1,3.2% (active)

row,Compound,growth
1,O=C1/C(=C/c2ccc([N+](=O)[O-])o2)Oc2ccc(Cl)cc21,-23.4% (active)
2,O=[N+]([O-])c1cnc(Sc2ccncn2)c([N+](=O)[O-])c1,-49.2% (active)
3,O=C(O)c1ccc(NC(=O)c2ccc(Nc3ccnc(C(F)(F)F)c3)cc2)cc1,120%
4,Cc1ccc2c(c1)O/C(=C\c1ccc([N+](=O)[O-])o1)C2=O,-32.4% (active)
5,O=C1/C(=C/c2ccc([N+](=O)[O-])o2)Oc2ccc(Br)cc21,66.2%
6,O=C(Nc1ccc(Cl)cc1)c1cc2c(cc1O)[nH]c1ccccc12,18.1%
7,Cc1cc2c(cc1C)Nc1sc(NC(=O)CN3CCN(C)CC3)nc1C(=O)N2,98.3%
8,COc1ccc2nc3cc(Cl)ccc3c(N3CCN(c4ccnc(Nc5ccc(F)cc5)n4)CC3)c2c1,38.1%
9,COc1cc(C2CC(c3ccc(C)cc3)=NN2C(C)=O)ccc1Oc1ccnc2cc(Cl)ccc12 (stereo unspecified),74.5%
10,O=C(/C=C/c1cccnc1)NCCCCC1CCCN(C(=O)c2ccccc2)C1 (stereo unspecified),41.5%
11,CCOC(=O)c1c(NC(=O)C2CCCCC2C(=O)O)sc2c1CCCC2 (stereo unspecified),99.6%
12,Cc1ccc(C=C2C(Cl)=C(Cl)C(Cl)=C2Cl)cc1,-45.2% (active)
13,O=C(/C(=N/O)S(=O)(=O)c1ccccc1)c1cccs1,98.5%
14,CCOc1nc(-c2ccccc2)cc2c(O)c(C(=O)n3nc(C)cc3C)[nH]c(=O)c12,96.5%
15,COc1ccc(OC)c(NC(=O)c2cc3oc4ccccc4c3cc2O)c1,99.4%
16,CN(C)c1ccc(/C=C(\C#N)c2nc3ccccc3c(=O)[nH]2)cc1,107%
17,Nc1nc(SCc2ccccc2Cl)c(-c2ccccc2)c(SCc2ccccc2Cl)n1,78.4%
18,C/C(=C\CCc1ccsc1)CC/C=C(\C)CCCN1CCN(CCO)CC1,24.1%
19,CCN1C(=O)c2ccc3c4c(ccc(c24)C1=O)C(=O)N(CCCNCc1ccccc1OC)C3=O,-42.3% (active)

# System: MOLT-4 leukemia
# Test: as above
# Details: 10 µM unless noted
row,Compound,growth
1,CCC(C)CC(C)C(=O)c1c(O)ccn(O)c1=O (stereo unspecified),9.61% (active)
2,COc1ccc2nc(NC(=O)c3cc(-c4ccc(F)cc4)n4nc(-c5ccccc5)cc4n3)sc2c1,96.1%
3,COc1cccc2c1O/C(=C\c1c([N+](=O)[O-])ncn1C)C2=O,85.3%
4,O=C(Nc1ccncc1)C(=O)c1cn(S(=O)(=O)c2cccc(F)c2)c2ccccc12,35%
5,COc1ccc(-c2cn(-c3ccccc3)c(-c3ccccc3)n2)cc1OC,77%
6,Clc1ccc2nc(Cl)c3ccccc3c2c1,83%
7,Nc1ccc(C2=NN(c3ccccc3)C(c3ccc(Cl)cc3)C2)cc1 (stereo unspecified),62.4%
8,CSc1nnc(C2=CC(=O)c3ccccc3C2=O)n1-c1ccccc1,68.9%
9,CCN(CC)c1ccc(CN(CC(=O)c2ccc(Cl)c(Cl)c2)Cc2ccccc2)cc1,98%
10,C/C(=C\CCc1ccsc1)CC/C=C(\C)CCCN1CCC(CO)CC1,-22.2% (active)
11,O=C(Nc1cccc(C(F)(F)F)c1)Nc1ccc(OCc2nnc(-c3ccc(Cl)cc3)o2)c(F)c1,66.7%
12,CCOc1cc(-c2ccc[nH]2)[nH]c1/C=C1\N=C(C)C(C(=O)OC)=C1C,-53.8% (active)
13,O=C1/C(=C/c2ccc([N+](=O)[O-])s2)Oc2ccc(Br)cc21,-16.8% (active)
14,COc1ccc(Nc2nccc(N3CCN(c4c5ccc(Cl)cc5nc5ccc(OC)cc45)CC3)n2)cc1,-2.31% (active)
15,Cc1cc(NCCCNc2ccnc3cc(Cl)ccc23)nc(N2CCN(C)CC2)n1,21.2%
16,O=C(Nc1ccc(OCc2nnc(-c3ccccc3)o2)c(F)c1)Nc1ccc(Cl)c(C(F)(F)F)c1,13.7%
17,c1cnc2n[nH]c(Nc3ncnc4c3sc3ncccc34)c2c1,97.9%
18,COc1cc(/C=C2\CCC/C(=C\c3ccc(OCC4CO4)c(OC)c3)C2=O)ccc1OCC1CO1 (stereo unspecified),-12.6% (active)
19,COc1cc(/C=C2\COc3ccc(O)c(O)c3C2=O)cc(OC)c1,-24.3% (active)

row,Compound,growth
1,O=C1/C(=C/c2ccc([N+](=O)[O-])o2)Oc2ccc(Cl)cc21,-12.4% (active)
2,O=[N+]([O-])c1cnc(Sc2ccncn2)c([N+](=O)[O-])c1,-41.2% (active)
3,O=C(O)c1ccc(NC(=O)c2ccc(Nc3ccnc(C(F)(F)F)c3)cc2)cc1,94.5%
4,Cc1ccc2c(c1)O/C(=C\c1ccc([N+](=O)[O-])o1)C2=O,-1.6% (active)
5,O=C1/C(=C/c2ccc([N+](=O)[O-])o2)Oc2ccc(Br)cc21,1.28% (active)
6,O=C(Nc1ccc(Cl)cc1)c1cc2c(cc1O)[nH]c1ccccc12,-9.5% (active)
7,Cc1cc2c(cc1C)Nc1sc(NC(=O)CN3CCN(C)CC3)nc1C(=O)N2,87.4%
8,COc1ccc2nc3cc(Cl)ccc3c(N3CCN(c4ccnc(Nc5ccc(F)cc5)n4)CC3)c2c1,20%
9,COc1cc(C2CC(c3ccc(C)cc3)=NN2C(C)=O)ccc1Oc1ccnc2cc(Cl)ccc12 (stereo unspecified),86.8%
10,O=C(/C=C/c1cccnc1)NCCCCC1CCCN(C(=O)c2ccccc2)C1 (stereo unspecified),43.8%
11,CCOC(=O)c1c(NC(=O)C2CCCCC2C(=O)O)sc2c1CCCC2 (stereo unspecified),105%
12,Cc1ccc(C=C2C(Cl)=C(Cl)C(Cl)=C2Cl)cc1,18.3%
13,O=C(/C(=N/O)S(=O)(=O)c1ccccc1)c1cccs1,104%
14,CCOc1nc(-c2ccccc2)cc2c(O)c(C(=O)n3nc(C)cc3C)[nH]c(=O)c12,99%
15,COc1ccc(OC)c(NC(=O)c2cc3oc4ccccc4c3cc2O)c1,117%
16,CN(C)c1ccc(/C=C(\C#N)c2nc3ccccc3c(=O)[nH]2)cc1,118%
17,Nc1nc(SCc2ccccc2Cl)c(-c2ccccc2)c(SCc2ccccc2Cl)n1,90.9%
18,C/C(=C\CCc1ccsc1)CC/C=C(\C)CCCN1CCN(CCO)CC1,2.14% (active)
19,CCN1C(=O)c2ccc3c4c(ccc(c24)C1=O)C(=O)N(CCCNCc1ccccc1OC)C3=O,-51.7% (active)

# — PubChem BioAssay (NCI)
